In PubChem BioAssay:
Several values for one entry are separate records, joined by “and”; a condition that tells them apart may be missing. Identical values can stand only once. Inconclusive results are not listed. Activity calls are given as the source filed them.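 The calls were made as follows, unless noted: active = normalized viability below 100% at a tested concentration; inactive = the rest.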

How the values were obtained:
[1] = liver-stage malaria parasite growth inhibition, primary screen, cell-based, HepG2, luciferase luminescence, HepG2 viability (AID 624349; in the data active = parasite load remaining mostly below about 12%, no sharp cut-off; inactive = mostly above about 10%;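 also: 100% = mean of DMSO negative control wells on the same plate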); conditions: P. berghei liver stage in HepG2, luciferase luminescence, concentration not given here; parasite load remaining: stronger effect = lower value; viability: measured here: HepG2 viability without parasites
[2] = growth inhibition of DIPG glioma cells, dose response, cell-based, SU-DIPG-IV, MIPE4.0, CellTiter-Glo, qHTS (AID 1347063; cut-off not given, nearly all actives have AC50 up to about 30 µM;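 also: compound exposure lasted 48 hours before the viability readout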); conditions: SU-DIPG-IV viability, CellTiter-Glo ATP luminescence
[3] = viability loss in pontine glioma line – cell-based, SU-DIPG-XXV, MIPE5.0, CellTiter-Glo, qHTS, dose response (AID 1347065; cut-off not given, nearly all actives have AC50 up to about 26 µM;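 also: cells exposed to compound for 48 hours before ATP readout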); conditions: CellTiter-Glo ATP luminescence
[4] = SU-DIPG-VI glioma cell viability, MIPE4.0 library, CellTiter-Glo luminescence, qHTS (AID 1347066; cut-off not given, nearly all actives have AC50 up to about 30 µM;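 also: cells exposed to compound for 48 hours before readout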); conditions: CellTiter-Glo ATP luminescence
[5] = growth inhibition of DIPG glioma cells, dose response, cell-based, SU-DIPG-XIII, MIPE5.0, CellTiter-Glo, qHTS (AID 1347064; cut-off not given, nearly all actives have AC50 up to about 23 µM;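 as to AC50: cells exposed to compound for 48 hours before the viability read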); conditions: SU-DIPG-XIII viability, CellTiter-Glo ATP luminescence
[6] = JHH-DIPG-1 glioma cell viability, MIPE5.0 library, CellTiter-Glo luminescence, qHTS (AID 1347067; cut-off not given, nearly all actives have AC50 up to about 26 µM;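 also: cells exposed to compound for 48 hours before readout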); conditions: JHH-DIPG-1 glioma viability, CellTiter-Glo ATP luminescence
[7] = SU-DIPG-XXV glioma cell viability, MIPE5.0 library, qHTS (AID 1347068; cut-off not given, nearly all actives have IC50 up to about 30 µM)
[8] = sensitizers of A549 cells to miR-34 induction, primary screen, imaging, A549 dox-inducible miR-34, nuclei and caspase counts (AID 1347080;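 active = compounds whose cell count with miR-34 switched on is under 0.7 times the count with it off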); conditions: A549 miR-34 inducible, Hoechst nuclei count, 48 h
[9] = survival rescue of mitochondrial mutant cells in low glucose, primary screen, MELAS cybrids, Rieske KO mouse fibroblasts, CellTiter-Glo (AID 1508586;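 active = mean z-score across replicates of 1.96 or higher in either the MELAS or the Rieske mutant cell line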;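 also: z relative to plate mean and SD of compound and empty wells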)
[10] = modifiers of HSF1 nuclear foci, imaging, Selleck Cancer Library (AID 1347162; in the data active = plate-normalised HSF1 focus index below about 0.46); conditions: human cells, at 10 µM; SSMD: measured here: HSF1 foci SSMD mean; cell count: measured here: cell number; plate-normalised HSF1 focus index: stronger effect = lower value
[11] = ovarian cancer cell viability with rucaparib, profiling panel, oncology-focused library, rucaparib conditional (AID 1508598); conditions: patient-derived ovarian cancer cells, CellTiter-Glo viability, 144 h, stronger effect = lower value
[12] = stronger effect = lower value, cell number ratio, induced over uninduced
[13] = measured here: relative caspase fold change +Dox/-Dox
[14] = measured here: total cells with miR-34 induction, stronger effect = lower value
[15] = measured here: total cells without miR-34 induction
[16] = MELAS cybrid survival, CellTiter-Glo 48 h, stronger effect = higher value
[17] = Rieske KO mouse fibroblast survival, CellTiter-Glo 72 h

For `O=c1[nH]c2ccccc2n1C1CCN(Cc2ccc(-c3[nH]c4cc5ncnc5cc4nc3-c3ccccc3)cc2)CC1`, the parasite load remaining [1] was 45.5% (inactive), the viability [1] was 115% and the AC50 [2] was 16.6 µM (active). The AC50 [3] was 23.5 µM (active) and the AC50 [4] was 14.8 µM (active).
With `CCNC(=O)CC1N=C(c2ccc(Cl)cc2)c2cc(OC)ccc2-n2c(C)nnc21` (stereo not drawn) the AC50 [2] was 16.6 µM (active), the outcome [5] was “inactive” and the outcome [3] was “inactive”. The outcome [6] was “inactive”, the outcome [7] was “inactive” and the fold change [8, 12] was 0.886 (inactive). It also gave a fold change [8, 13] of 0.522, a cell count [8, 14] of 5810 and a cell count [8, 15] of 6550. The z-score [9, 16] was 0.755 (inactive) and the z-score [9, 17] was -2.99.
For `CCCCC/C=C\C/C=C\C/C=C\C/C=C\CCCC(=O)NOCCO`, the fold change [8, 12] was 0.931 (inactive), the fold change [8, 13] was 0.519 and the cell count [8, 14] was 5500. For the same compound, the cell count [8, 15] was 5910.
In the case of `C[C@H](CCC(=O)O)C[C@H](C)C[C@H](C)C(=O)/C=C(\O)[C@H](C)C[C@H](C)C/C=C/[C@@H](C)[C@@H](O)[C@@H](C)[C@@H](O)C[C@@H]1CC[C@@](C)([C@H]2CC[C@@](C)([C@@H](C)O)O2)O1`, the fold change [8, 12] was 0.679 (active), the fold change [8, 13] was 0.922 and the cell count [8, 14] was 621. The cell count [8, 15] was 914.
In the case of `C[C@H](Nc1ncnc2nc[nH]c12)c1nc2ccc(F)cc2c(=O)n1-c1ccccc1`, the AC50 [3] was 14.8 µM (active) and the outcome [7] was “inactive”.
In the case of `CCCCCC(=O)N[C@H]1CCOC1=O`, the fold change [8, 12] was 0.883 (inactive), the fold change [8, 13] was 0.721 and the cell count [8, 14] was 5400. For the same compound, the cell count [8, 15] was 6120.
For `CCCCCCC(C)(C)c1cc(O)c2c(c1)OC(C)(C)C1CC=C(CO)C[C@H]21` (stereo partly drawn), the AC50 [5] was 9.34 µM (active), the AC50 [3] was 7.42 µM (active) and the AC50 [6] was 7.42 µM (active).
For `Cc1cc(C(C#N)c2ccc(Cl)cc2)c(Cl)cc1NC(=O)c1cc(I)cc(I)c1O` (stereo not drawn), the fold change [8, 12] was 0.964 (inactive) and 0.906 (inactive) and 0.861 (inactive), the fold change [8, 13] was 0.325 and 0.48 and 1.33 and the cell count [8, 14] was 8250 and 7900 and 8930. The cell count [8, 15] was 8560 and 8730 and 10400.
With `C=C(C)[C@@H]1CCC(C)=C[C@H]1c1c(OC)cc(CCCCC)cc1OC` the fold change [8, 12] was 0.935 (inactive), the fold change [8, 13] was 1.03 and the cell count [8, 14] was 5760. For the same compound, the cell count [8, 15] was 6160.
With `C[C@@H](C1CC[C@@]2(O)C3=CC(=O)[C@@H]4C[C@@H](O)[C@@H](O)C[C@]4(C)[C@H]3CC[C@]12C)[C@H](O)CCC(C)(C)O` (stereo partly drawn) the outcome [5] was “inactive”, the outcome [3] was “inactive” and the outcome [6] was “inactive”.
With `C[C@H]1[C@@H](C(=O)C[C@H]2O[C@@H]3O[C@]4(C)CC[C@H]5[C@H](C)CC[C@@H]([C@H]2C)[C@@]35OO4)O[C@@H]2O[C@]3(C)CC[C@H]4[C@H](C)CC[C@@H]1[C@@]24OO3` the outcome [4] was “inactive”.
For `CCCCC/C=C\C/C=C\C/C=C\C/C=C\CCCC(=O)Nc1ccc([N+](=O)[O-])cc1`, the fold change [8, 12] was 1.04 (inactive), the fold change [8, 13] was 1.21 and the cell count [8, 14] was 5860. It also gave a cell count [8, 15] of 5630.
For `CCCCC/C=C\C/C=C\C/C=C\C/C=C\CCCC(=O)Nc1ccc2c(C)cc(=O)oc2c1`, the fold change [8, 12] was 0.937 (inactive), the fold change [8, 13] was 0.94 and the cell count [8, 14] was 5170. For the same compound, the cell count [8, 15] was 5510.
With `C=C(C)[C@@H]1CCC(C)=C[C@H]1C1=C(O)C(=O)C(CCCCC)=CC1=O` the fold change [8, 12] was 1.08 (inactive), the fold change [8, 13] was 0.935 and the cell count [8, 14] was 5410. It also gave a cell count [8, 15] of 5000.
In the case of `CNCCCCCCN(C)N(O)N=O`, the fold change [8, 12] was 0.998 (inactive), the fold change [8, 13] was 0.973 and the cell count [8, 14] was 6040. It also gave a cell count [8, 15] of 6050.
In the case of `Cc1c(C(=O)Nc2cccc(C(F)(F)F)c2)cc(-c2ccccc2)n1CCCN1CCOCC1`, the AC50 [2] was 18.7 µM (active) and the outcome [5] was “inactive”.
With `Cn1cc(C2=C(c3cn(C4CCN(Cc5ccccn5)CC4)c4ccccc34)C(=O)NC2=O)c2ccccc21` the outcome [4] was “inactive”, the outcome [7] was “inactive” and the fold change [8, 12] was 0.96 (inactive). The fold change [8, 13] was 1.18, the cell count [8, 14] was 6030 and the cell count [8, 15] was 6280. For the same compound, the SSMD [10] was 0.559, the cell count [10] was 6710 and the plate-normalised HSF1 focus index [10] was 1.03 (inactive). The z-score [9, 16] was -0.204 (inactive), the z-score [9, 17] was -2.05 and the viability ([11]; at 0.000305 µM, OCI-C5x cells, with rucaparib 10 µM, 100% = cells with rucaparib alone) was 118% (inactive). The viability ([11]; at 0.000305 µM, OCI-C5x cells, without rucaparib) was 151% (inactive), the viability ([11]; at 0.000305 µM, OCI-P5x cells, with rucaparib 20 µM, 100% = cells with rucaparib alone) was 108% (inactive) and the viability ([11]; at 0.000305 µM, OCI-P5x cells, without rucaparib) was 115% (inactive). For the same compound, the viability ([11]; at 0.00122 µM, OCI-C5x cells, with rucaparib 10 µM, 100% = cells with rucaparib alone) was 136% (inactive), the viability ([11]; at 0.00122 µM, OCI-C5x cells, without rucaparib) was 148% (inactive) and the viability ([11]; at 0.00122 µM, OCI-P5x cells, with rucaparib 20 µM, 100% = cells with rucaparib alone) was 113% (inactive). The viability ([11]; at 0.00122 µM, OCI-P5x cells, without rucaparib) was 105% (inactive), the viability ([11]; at 0.00488 µM, OCI-C5x cells, with rucaparib 10 µM, 100% = cells with rucaparib alone) was 127% (inactive) and the viability ([11]; at 0.00488 µM, OCI-C5x cells, without rucaparib) was 136% (inactive). For the same compound, the viability ([11]; at 0.00488 µM, OCI-P5x cells, with rucaparib 20 µM, 100% = cells with rucaparib alone) was 109% (inactive), the viability ([11]; at 0.00488 µM, OCI-P5x cells, without rucaparib) was 105% (inactive) and the viability ([11]; at 0.0195 µM, OCI-C5x cells, with rucaparib 10 µM, 100% = cells with rucaparib alone) was 138% (inactive). For the same compound, the viability ([11]; at 0.0195 µM, OCI-C5x cells, without rucaparib) was 144% (inactive), the viability ([11]; at 0.0195 µM, OCI-P5x cells, with rucaparib 20 µM, 100% = cells with rucaparib alone) was 106% (inactive) and the viability ([11]; at 0.0195 µM, OCI-P5x cells, without rucaparib) was 98.4% (active). The viability ([11]; at 0.0781 µM, OCI-C5x cells, with rucaparib 10 µM, 100% = cells with rucaparib alone) was 127% (inactive), the viability ([11]; at 0.0781 µM, OCI-C5x cells, without rucaparib) was 149% (inactive) and the viability ([11]; at 0.0781 µM, OCI-P5x cells, with rucaparib 20 µM, 100% = cells with rucaparib alone) was 119% (inactive). The viability ([11]; at 0.0781 µM, OCI-P5x cells, without rucaparib) was 105% (inactive), the viability ([11]; at 0.313 µM, OCI-C5x cells, with rucaparib 10 µM, 100% = cells with rucaparib alone) was 136% (inactive) and the viability ([11]; at 0.313 µM, OCI-C5x cells, without rucaparib) was 146% (inactive). The viability ([11]; at 0.313 µM, OCI-P5x cells, with rucaparib 20 µM, 100% = cells with rucaparib alone) was 111% (inactive), the viability ([11]; at 0.313 µM, OCI-P5x cells, without rucaparib) was 93.7% (active) and the viability ([11]; at 1.25 µM, OCI-C5x cells, with rucaparib 10 µM, 100% = cells with rucaparib alone) was 149% (inactive). The viability ([11]; at 1.25 µM, OCI-C5x cells, without rucaparib) was 156% (inactive), the viability ([11]; at 1.25 µM, OCI-P5x cells, with rucaparib 20 µM, 100% = cells with rucaparib alone) was 113% (inactive) and the viability ([11]; at 1.25 µM, OCI-P5x cells, without rucaparib) was 92.6% (active). For the same compound, the viability ([11]; at 5 µM, OCI-C5x cells, with rucaparib 10 µM, 100% = cells with rucaparib alone) was 159% (inactive), the viability ([11]; at 5 µM, OCI-C5x cells, without rucaparib) was 140% (inactive) and the viability ([11]; at 5 µM, OCI-P5x cells, with rucaparib 20 µM, 100% = cells with rucaparib alone) was 102% (inactive). The viability ([11]; at 5 µM, OCI-P5x cells, without rucaparib) was 99.4% (active).
In the case of `CC1(C)C(=O)N(c2ccc(C#N)c(C(F)(F)F)c2)C(=S)N1Cc1ccc(-c2cn[nH]n2)cc1`, the outcome [7] was “inactive”.
In the case of `CC(C)(NC(=O)O[C@@H]1CN2CCC1CC2)c1csc(-c2ccc(F)cc2)n1`, the outcome [5] was “inactive”, the outcome [3] was “inactive” and the outcome [6] was “inactive”. The outcome [7] was “inactive”.
With `C[C@@H]1CC([C@H](O)CC2CC(=O)NC(=O)C2)C(=O)[C@@H](C)C1` (stereo partly drawn) the fold change ([8]; stronger effect = lower value) was 1.01 (inactive), the fold change [8, 13] was 1.96 and the cell count [8, 14] was 1800. For the same compound, the cell count [8, 15] was 1780.
For `CCCCC/C=C\C/C=C\C/C=C\C/C=C\CCCC(=O)NC`, the fold change [8, 12] was 0.953 (inactive), the fold change [8, 13] was 2.18 and the cell count [8, 14] was 5880. It also gave a cell count [8, 15] of 6170.
For `CC1OC(=O)C(C(C)C)NC(=O)C(C(C)C)OC(=O)C(C(C)C)NC(=O)C(C)OC(=O)C(C(C)C)NC(=O)C(C(C)C)OC(=O)C(C(C)C)NC(=O)C(C)OC(=O)C(C(C)C)NC(=O)C(C(C)C)OC(=O)C(C(C)C)NC1=O` (stereo not drawn), the fold change ([8]; stronger effect = lower value) was 0.784 (inactive), the fold change [8, 13] was 1.28 and the cell count [8, 14] was 1020. It also gave a cell count [8, 15] of 1300.
